SENP8 block-1: inhibitors of human SENP8 protease | Q96LD8 | purified SENP8, Z-RLRGG-aminoluciferin cleavage, luminescence | inhibition, % at 10 µM | 330,000 compounds, 1.2% hits; in the data active = inhibition above about 50%
Target sequence (Q96LD8 whole entry, looked up): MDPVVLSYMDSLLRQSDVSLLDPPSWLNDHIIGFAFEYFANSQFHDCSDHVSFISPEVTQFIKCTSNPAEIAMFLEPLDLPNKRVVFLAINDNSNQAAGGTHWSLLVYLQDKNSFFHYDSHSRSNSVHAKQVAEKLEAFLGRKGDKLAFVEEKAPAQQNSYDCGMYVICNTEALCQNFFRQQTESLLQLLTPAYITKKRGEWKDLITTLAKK
SENP6 block: blocks the human protease SENP6; Recombinant SENP6 catalytic domain, aminoluciferin luminescence; inhibition, % at 10 µM; 330,000 compounds, 1.8% hits;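 active = inhibition above about 50% at the single tested dose, limit read from the data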;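 note: plate controls were DMSO wells with enzyme for no effect and DMSO wells lacking enzyme for full effect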
SENP8 block-2: blocks human SENP8 cleavage of Nedd8 substrate; Q96LD8; recombinant SENP8, Nedd8 substrate fluorescence; inhibition, % at 20 µM; 360,000 compounds, 0.64% hits; AID 602440; in the data active = inhibition mostly above about 40%, no sharp cut-off; inactive = mostly below about 27%
SENP7 inh: inhibitors of human SENP7 protease; recombinant SENP7, Z-RLRGG-aminoluciferin luminescence, 40 min; Q9BQF6; inhibition, % at 5 µM; 330,000 compounds, 1.5% hits;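 active = inhibition above about 50% at the single test dose, limit read from the data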;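 note: plate controls were DMSO with enzyme for no effect and no enzyme buffer wells for full effect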
Target sequence (Q9BQF6 706-1050 limits assumed): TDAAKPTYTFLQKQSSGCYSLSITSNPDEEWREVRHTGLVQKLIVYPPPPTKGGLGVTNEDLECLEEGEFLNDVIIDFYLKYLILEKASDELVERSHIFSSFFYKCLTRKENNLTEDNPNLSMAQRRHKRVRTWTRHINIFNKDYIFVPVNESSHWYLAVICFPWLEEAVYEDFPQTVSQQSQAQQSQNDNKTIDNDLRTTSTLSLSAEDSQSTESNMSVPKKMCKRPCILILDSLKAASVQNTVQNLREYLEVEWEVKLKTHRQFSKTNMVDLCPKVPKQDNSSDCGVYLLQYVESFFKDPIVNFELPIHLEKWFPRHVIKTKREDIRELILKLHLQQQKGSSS
HSP90 refold inh: inhibitors of HSP90 luciferase refolding in rabbit reticulocyte lysate. luciferase refolding luminescence, 3 h. inhibition, % at 5.6 µM. 290,000 compounds, 0.91% hits. AID 1789;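 active = inhibition above the screen-wide mean plus 3 SD, computed separately per campaign, cut at about 16% in these data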;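 note: 0% = DMSO wells and 100% = 60 µM geldanamycin wells; inhibitors lower the luminescence because luciferase stays unfolded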
SENP8 inh conf: SENP8 (human) inhibition, single concentration confirmation; shares compounds with SENP8 block-2; purified SENP8, Nedd8-AMC/pro-Nedd8 cleavage fluorescence, 30 min; inhibition, % at 25 µM; 1,400 compounds, 15% hits; in the data active = inhibition mostly above about 39%, no sharp cut-off; inactive = mostly below about 34%
* marks the source's active call; other numbers are inactive results. The list is not random: actives were taken first. Their share in the collection is about 2.8%.

Screening O=C(O)c1cccc(-n2cccc2/C=C/[N+](=O)[O-])c1 returned SENP8 block-1 2, SENP6 block -5, SENP8 block-2 -36, SENP7 inh -11 and HSP90 refold inh 1.
`C/C(=N\Nc1ccc(S(N)(=O)=O)cc1[N+](=O)[O-])c1ccc2c(c1)OCO2` gave SENP8 block-2 47*, HSP90 refold inh 1 and SENP8 inh conf 20.
COc1ccc(NC(=O)C2CC(=O)N/C(=N/NC(=O)c3ccc(Cl)cc3)S2)cc1 (stereo not given) was read as SENP8 block-1 -2, SENP6 block 7, SENP8 block-2 40*, SENP7 inh 12, HSP90 refold inh 4 and SENP8 inh conf 9.
`O=C(Cc1ccccc1)NNC1CC(=O)N(c2ccc(Oc3ccccc3)cc2)C1=O` (stereo not given) gave SENP8 block-1 3, SENP6 block -29, SENP8 block-2 0, SENP7 inh 1 and HSP90 refold inh -1.
Screening CC(=O)c1c(C)[nH]c(C(=O)Nc2cc(C)cc(C)c2)c1C returned SENP8 block-1 -2, SENP6 block -13, SENP8 block-2 7, SENP7 inh 5 and HSP90 refold inh 1.
For O=C(NNC(=O)c1ccccc1F)c1cccs1 the results were SENP8 block-1 -8, SENP6 block 7, SENP8 block-2 12, SENP7 inh -7 and HSP90 refold inh -4.
Screening COc1ccc(OS(=O)(=O)c2c(C)noc2C)cc1 returned SENP8 block-1 -1, SENP6 block -4, SENP8 block-2 48*, SENP7 inh 4, HSP90 refold inh 3 and SENP8 inh conf 16.
Screening CC(=O)Cc1nsc(NC(=O)c2oc(-c3ccccc3Cl)cc2C)n1 returned SENP8 block-1 4, SENP6 block 0, SENP8 block-2 -179, SENP7 inh 5 and HSP90 refold inh -3.
Cc1nc2c(O)c3c(c(O)c2nc1C)C1C=CC3CC1 was read as SENP8 block-2 42* and SENP8 inh conf 7.
For CC(C)C[C@H](N)C(=O)N1CCC(C(=O)N[C@H](C(=O)NC(C)c2ccccc2)C(C)C)CC1 (stereo not given in full) the results were SENP8 block-1 4, SENP6 block 7, SENP8 block-2 42*, SENP7 inh -8, HSP90 refold inh 0 and SENP8 inh conf 11.
`COc1ccccc1Cn1nnc2c(=O)[nH]c(C3CCN(C(=O)c4ccc(F)cc4)CC3)nc21` gave SENP8 block-1 2, SENP6 block 8, SENP8 block-2 53*, SENP7 inh -1, HSP90 refold inh 1 and SENP8 inh conf 8.
Screening O=C(/C=C/c1ccc(F)cc1)NC(=S)NNC(=O)c1cnccn1 returned SENP8 block-1 -6, SENP6 block -7, SENP8 block-2 19, SENP7 inh 11 and HSP90 refold inh -5.
Screening CCc1ccc(NC(=O)CN2CCc3ccccc3C2)cc1 returned SENP8 block-1 7, SENP6 block 9, SENP8 block-2 70*, SENP7 inh 6, HSP90 refold inh 3 and SENP8 inh conf 36.
For COc1ccc(-c2nnc(SC)nc2-c2ccc(OC)c([N+](=O)[O-])c2)cc1[N+](=O)[O-] the results were SENP8 block-1 -1, SENP6 block -13, SENP8 block-2 49*, SENP7 inh -6 and SENP8 inh conf 32.
`O=C(O)c1cccc(C(=O)O)c1` gave SENP8 block-1 -17, SENP6 block -9, SENP8 block-2 45*, SENP7 inh 12, HSP90 refold inh -1 and SENP8 inh conf 12.
For Cc1csc(=Nc2ccccc2)n1C the results were SENP8 block-1 -14, SENP6 block -9, SENP8 block-2 13, SENP7 inh -7 and HSP90 refold inh -2.
For Cc1ccccc1-c1cnc(C(O)c2ccc(-c3ccccc3)cc2)[nH]1 (stereo not given) the results were SENP8 block-2 41* and SENP8 inh conf 20.
For CCCC(=O)Nc1nnc(-c2ccc(Cl)s2)o1 the results were SENP8 block-1 8, SENP6 block -5, SENP8 block-2 -145, SENP7 inh 3 and HSP90 refold inh 0.
Screening Cc1csc2c(N3CCN(C(=O)c4ccc(C(C)(C)C)cc4)CC3)ncnc12 returned SENP8 block-1 -15, SENP6 block -30, SENP8 block-2 40*, SENP7 inh 1, HSP90 refold inh 5 and SENP8 inh conf 20.
For Cc1cccc(OCCOC(=O)Nc2ccccc2)c1 the results were SENP8 block-1 -8, SENP6 block -6, SENP8 block-2 15, SENP7 inh 3 and HSP90 refold inh 11.
`O=C(CSc1ncccn1)N1CCN(S(=O)(=O)c2ccccc2)CC1` gave SENP8 block-1 -8, SENP6 block 11, SENP8 block-2 13, SENP7 inh -8 and HSP90 refold inh 0.
O=C(N/N=C/c1c[nH]c2ccccc12)c1cccc([N+](=O)[O-])c1 was read as SENP8 block-1 -12, SENP6 block 0, SENP8 block-2 35, SENP7 inh 1 and HSP90 refold inh 4.
O=[N+]([O-])c1cc(Cl)ccc1NCCNS(=O)(=O)c1ccccc1 was read as SENP8 block-1 7, SENP6 block 5, SENP8 block-2 43*, SENP7 inh 0, HSP90 refold inh 3 and SENP8 inh conf 17.
CSc1nncc(/C(C)=N\Nc2ccccc2)n1 was read as SENP8 block-1 3, SENP6 block 6, SENP8 block-2 52*, SENP7 inh 8, HSP90 refold inh -2 and SENP8 inh conf 17.
Cc1ccc(C(=O)Nc2ccc3c(c2)OCO3)cc1NC(=O)c1ccco1 was read as SENP8 block-1 -1, SENP6 block -11, SENP8 block-2 4, SENP7 inh 10 and HSP90 refold inh 0.
COC(=O)CSc1nc2ncccc2[nH]1 was read as SENP8 block-1 7, SENP6 block 7, SENP8 block-2 26, SENP7 inh -5 and HSP90 refold inh 0.
For CCN(CC)S(=O)(=O)c1ccc(N2CCOCC2)c(NC(=O)C(=O)c2c(-c3ccccc3)cc3ccccn23)c1 the results were SENP8 block-1 3, SENP6 block 7, SENP8 block-2 75*, SENP7 inh 6, HSP90 refold inh 1 and SENP8 inh conf 21.
`Cc1ccc(C=Nc2ccc(N(C)C)cc2)o1` gave SENP8 block-1 -33, SENP6 block 11, SENP8 block-2 45*, SENP7 inh 14, HSP90 refold inh -1 and SENP8 inh conf 14.
For Cc1ccc(C(=O)NN=Cc2ccc3c(c2)OCO3)cc1 the results were SENP8 block-2 -127.
Screening COc1ccc(N2C(=O)[C@@H]3[C@H](C2=O)[C@H]2c4ccccc4C=CN2[C@@H]3C(C)=O)cc1 returned SENP8 block-2 63*, HSP90 refold inh 3 and SENP8 inh conf 93*.
`N/C(=N\OC(=O)c1ccc(F)cc1)c1ccc(Br)cc1` gave SENP8 block-1 -12, SENP6 block -37, SENP8 block-2 3, SENP7 inh 18 and HSP90 refold inh 5.

Source: PubChem BioAssay
